Compounds with a hit are over-represented: about 19% of the library has one in this group of screens.
Pf growth 48h: inhibits P. falciparum growth in the first generation, 48 h. P. falciparum luciferase growth in erythrocytes, 48 h. Potency, µM (titrated, usually from 28.7 µM), hits mostly inhibitors. 5.9% of 310,000 active
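In quantitative HTS format, infected erythrocytes bearing luciferase-reporter parasites were treated for a single generation at 37 C. Luminescence after adding detection reagent served as the growth measure.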
Cycloheximide cs: affects cycloheximide protein synthesis inhibition readout, counter-screen; cell reporter, cycloheximide protein synthesis inhibition counterscreen; max response, %; 12% of 300,000 active; AID 2314; in the data active = max response mostly above about 13%, no sharp cut-off; inactive = mostly below about 14%; also: read at 38.3 µM for the half of the compounds with a filed dose
Pf growth 96h: inhibits malaria parasite growth, 96 h; 6.9% of 320,000 active; P. falciparum luciferase reporter growth, 96 h; AID 504834; Potency, µM (top dose mostly 28.7 µM), hits mostly inhibitors
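P. falciparum expressing integrated firefly luciferase, in erythrocytes at 2% hematocrit, 0.05% parasitemia, incubated with compounds 96 h at 37 C, 5% CO2. Growth inhibition read as loss of luminescence; two-generation exposure targets delayed-death apicoplast inhibitors.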
MARV entry inh: Marburg virus entry inhibition | Marburg virus pseudotyped entry inhibition, cell reporter | Potency, µM (highest dose often 37.8 µM), usual class: inhibitors | 1.8% of 300,000 active | AID 540276; calls by dose curve; tested in HEK293 cells
LASV entry inh: Lassa virus entry inhibition; Lassa virus pseudotype entry inhibition, cell reporter; Potency, µM (doses to about 37.9 µM), hits mostly inhibitors; 1.2% of 300,000 active; AID 540256; calls by dose curve; tested in HEK293 cells; also: nearly all actives have a fitted effect of over 50% in size
Shiga inhibitor: blocks Shiga toxin action in Vero cells; Vero cells, Shiga toxin protein synthesis inhibition reporter; inhibition, % at 38.7 µM; 9.2% of 290,000 active; in the data active = inhibition mostly above about 28%, no sharp cut-off; inactive = mostly below about 43%
Large screens that a line does not name were inactive. Unless noted, calls follow the shape of the dose curve; as a rule, active = well fitted inhibition curve with a large enough effect; inconclusive = small, poorly fitted or top-dose-only effect, or another doubt; inactive = no such curve, though single readings can be large or run the other way.

c1ccc(C(c2nnnn2C2CCCC2)N2CCN(c3ccccc3)CC2)cc1 (stereo not given)	Pf growth 48h 13µM, Pf growth 96h inconclusive, MARV entry inh inconclusive, LASV entry inh 18µM
O=C(NCc1ccc(Cl)cc1)C1CCN(S(=O)(=O)c2cccc3nonc23)CC1	none
CC(C)C[C@H](NC(=O)NCCC1=CCCCC1)C(=O)O	none (no result: MARV entry inh, LASV entry inh)
CN(C)S(=O)(=O)c1cccc(COc2ccccc2C(=O)Nc2ccccc2)c1	Pf growth 48h 10µM, Pf growth 96h 9.3µM, MARV entry inh inconclusive, LASV entry inh inconclusive
COc1ccc(N/N=C(C)/C(=N/O)C(=O)Nc2ccccc2)cc1	Cycloheximide cs 29, MARV entry inh inconclusive, Shiga inhibitor 74
Cc1cc(C)c(NC(=O)CS(=O)CC(=O)N2CCN(c3ccc(F)cc3)CC2)c(C)c1 (stereo not given)	none
CN1CCOCCOc2ccccc2OCCOCC1	none (no result: Pf growth 48h, Cycloheximide cs, Pf growth 96h, Shiga inhibitor)
COc1cccc(/C(O)=C2\C(=O)C(=O)N(c3ccccn3)C2c2ccccc2OC)c1 (stereo not given)	Pf growth 96h 5.2µM
CCCOc1ccc(C(=O)Nc2ccc(CN3CCOCC3)cc2)cc1	Pf growth 96h inconclusive, MARV entry inh inconclusive
COc1ccc(-c2nc3cc(C)ccn3c2NCc2ccc3c(c2)OCO3)cc1	Pf growth 48h inconclusive, Cycloheximide cs 27.2, Shiga inhibitor 133.4 (no result: MARV entry inh, LASV entry inh)
COc1cccc(OCc2cc(C(=O)N3CCC(C(O)C(C)C)CC3)no2)c1 (stereo not given)	Pf growth 48h inconclusive, Pf growth 96h inconclusive (no result: MARV entry inh, LASV entry inh)
CC(C)NC(=O)CCN1C(=O)c2ccccc2Sc2ncccc21	Pf growth 96h 6.6µM (no result: MARV entry inh)
COc1ccc(OCC(O)COc2ccc(OC)cc2)cc1	none
CCOC(=O)c1c(C)[nH]c(C)c1C(=O)COC(=O)/C=C/c1cccc(C(F)(F)F)c1	Pf growth 48h 15µM, Pf growth 96h inconclusive
Cc1cc(C(=O)NNc2ccccc2F)no1	Pf growth 48h inconclusive, MARV entry inh inconclusive, LASV entry inh inconclusive
O=C1/C(=N\S(=O)(=O)c2cccs2)C([n+]2cccc(Cc3ccccc3)c2)=C([O-])c2ccccc21	Pf growth 48h 1.7µM, Pf growth 96h 0.74µM, MARV entry inh 2.8µM, LASV entry inh inconclusive
COc1ccc(C(C#N)N2N=C(C)CC2c2ccccc2)cc1OC (stereo not given)	none (no result: MARV entry inh, LASV entry inh)
O=C(CCC(=O)Nc1ccc(Br)cc1)N/N=C/c1ccccc1O	Pf growth 48h inconclusive, Cycloheximide cs 21, Pf growth 96h inconclusive, MARV entry inh inconclusive, LASV entry inh inconclusive
CCn1c(=NC(=O)c2ccc(S(=O)(=O)N(C)C)cc2)sc2cccc(OC)c21	Pf growth 48h 8.28µM, Pf growth 96h inconclusive (no result: MARV entry inh, LASV entry inh)
COCCCn1c(SCC(=O)NC(C)(C)C)nnc1-c1cccs1	none
O=C(Nc1cccc(C(=O)N2CCCCCC2)c1)c1ccco1	Cycloheximide cs 10
O=C(Nc1ccc2c(c1)CCC2)Nc1ccccc1Cl	Cycloheximide cs 57, Pf growth 96h inconclusive, MARV entry inh inconclusive, LASV entry inh inconclusive, Shiga inhibitor 155
COc1cccc(C2c3[nH]c4ccccc4c3CCN2C(=O)c2ccccc2F)c1OC (stereo not given)	Pf growth 48h 9.3µM, Pf growth 96h inconclusive (no result: MARV entry inh, LASV entry inh)
CC[n+]1c(/C=C(\C)Nc2ccccc2)sc2ccccc21	Pf growth 48h 5.22µM, MARV entry inh inconclusive
Cc1ccccc1NC(=O)C1CCN(C2=NS(=O)(=O)c3ccccc32)CC1	none
CCOC(=O)CNC(=O)CSc1nc(N)cc(N)n1	Pf growth 96h 10.4µM
Cc1ccc2c(CC(=O)Nc3ccc(S(=O)(=O)Nc4nc(C)cc(C)n4)cc3)coc2c1	none (no result: Pf growth 48h, Cycloheximide cs, Pf growth 96h, Shiga inhibitor)
CC1CCN(S(=O)(=O)c2ccc(C(=O)NCc3ccc4c(c3)OCO4)cc2)CC1	MARV entry inh inconclusive (no result: Pf growth 96h)
CCCCn1c(=NC(=O)c2c(-c3c(F)cccc3Cl)noc2C)c(C(=O)OCC)cc2c(=O)n3ccccc3nc21	LASV entry inh inconclusive (no result: Pf growth 48h, Cycloheximide cs, Pf growth 96h, Shiga inhibitor)
COc1ccc(CNc2ccc3c(c2)nc(C)n3C)cc1	Cycloheximide cs 25, MARV entry inh inconclusive, Shiga inhibitor 60 (no result: Pf growth 48h, Pf growth 96h)
COc1ccccc1NC(=O)Cn1nnc(C(=O)Nc2ccccc2Br)c1N	none (no result: Pf growth 48h, Cycloheximide cs, Pf growth 96h, MARV entry inh, Shiga inhibitor)
COc1cc(C(=O)Nc2nccs2)ccc1OCc1c(C)noc1C	Pf growth 48h inconclusive
O=C(NCCCO)C(=O)Nc1cc2c3c(c1)CCN3C(=O)CC2	none (no result: MARV entry inh, LASV entry inh)
O=C(Nc1cccnc1)c1ccc(Cl)c(S(=O)(=O)N2CCc3ccccc32)c1	Pf growth 48h 2.6µM, Pf growth 96h 3.7µM

Screens: PubChem BioAssay, National Center for Advancing Translational Sciences (NCATS)
